Assay results from PubChem BioAssay (NCI).
The panel holds about 83,000 compounds, 20% with a hit somewhere; the sample as a whole holds those more often.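 Cell lines were cultured in 96-well plates, exposed to a single compound concentration, and assessed for percent growth 48 hours later.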 Active and inactive are the calls of the source. Rule for the calls: active = growth percent below 10; inactive = the rest.

test system: CAKI-1 renal; test: NCI-60 one-dose screen, 48 h (100 = growth as untreated, 0 = no growth, -100 = all killed); settings: 10 µM unless noted

Question: For CCS(=O)(=O)Nc1cccc(Nc2c3cccc(C)c3nc3c(C)cccc23)c1OC, which growth is on record?
Answer: 10.7% (inactive)

Question: How did the growth turn out when Cc1nn(-c2ccccc2)c2nc3c(nc12)C1=NCCN1C(c1ccc(Cl)cc1)N3 (centres undefined) was run?
Answer: 82.6% (inactive)

Question: Which growth does the source give for O=C(Nc1cccc(C2=NCCN2)c1)c1ccc(N=Nc2ccc(C(=O)Nc3cccc(C4=NCCN4)c3)cc2)cc1 here?
Answer: 90.7% (inactive)

Question: How did the growth turn out when COC(=O)[C@@H](Cc1c[nH]c2ccccc12)NC(=O)/C=C/c1ccccc1 was run?
Answer: 31.7% (inactive)

Question: With CCOC(=O)C(CCCCC(NC(C)=O)(C(=O)OCC)C(=O)OCC)(NC(C)=O)C(=O)OCC as the compound, how does the growth read?
Answer: 104% (inactive)

Question: Which growth does the source give for COc1ccc(-c2cc(-c3cc4ccccc4oc3=O)n(-c3ccccc3)n2)cc1 here?
Answer: 97.1% (inactive)

Question: With CC(C)N(C(=S)SSC(=S)N(C(C)C)C(C)C)C(C)C as the compound, how does the growth read?
Answer: 85.8% (inactive)

Question: CCOC(OCC)c1cnc2nc(NC(C)=O)[nH]c(=O)c2n1 was tested. Which growth did it give?
Answer: 102% (inactive)

Question: For CC(C)(C)c1cc(C[P+](c2ccccc2)(c2ccccc2)c2ccccc2)cc(C(C)(C)C)c1O, which growth is on record?
Answer: -2.21% (active)

Question: Which growth does the source give for N#Cc1ccc(-c2ccc(-c3cccs3)o2)cc1F here?
Answer: 78.1% (inactive)

Question: CCN(C(=O)CCl)C(C)(C)C(SSSC(c1ccc(Cl)cc1)C(C)(C)N(CC)C(=O)CCl)c1ccc(Cl)cc1 (centres undefined) was tested. Which growth did it give?
Answer: 29.1% (inactive)

Question: How did the growth turn out when N=C(N)c1ccc(-c2ccc(-c3ccco3)o2)cc1F was run?
Answer: 23.1% (inactive)

Question: COc1ccc(/C=C/c2nc(NCCCN(C)C)c3ccccc3n2)cc1 was tested. Which growth did it give?
Answer: 87.7% (inactive)

Question: For COc1cc2c(cc1OC)-c1cc(OC)c(OC)cc1C(CN(C)C)C2 (centres undefined), which growth is on record?
Answer: 11.6% [100 µM] (inactive)

Question: CCCCCCCCN=C(NCCCCCCCC)SCc1cccc2ccccc12 was tested. Which growth did it give?
Answer: -84.9% (active)

Question: With N=C(N)c1ccc(-c2ccc(-c3cccs3)s2)cc1F as the compound, how does the growth read?
Answer: -72.6% (active)

Question: With COc1ccc2nc(-c3ccc(-c4noc(-c5ccc(Cl)cc5)n4)cc3)[nH]c2c1 as the compound, how does the growth read?
Answer: 92.1% (inactive)

Question: For Cc1cccc2nc3ccccc3c(Nc3ccc(NS(C)(=O)=O)cc3)c12, which growth is on record?
Answer: 23.4% (inactive)

Question: How did the growth turn out when CC(C)CCSc1nc(Nc2ccccc2)c(C#N)c(-c2ccc(F)cc2)n1 was run?
Answer: 55.5% (inactive)

Question: For COc1cc(OC)cc(-c2ccc(-c3ccc(C(=N)N)s3)s2)c1, which growth is on record?
Answer: -86.4% (active)

Question: COc1ccc(-c2ccc(-c3ccc(C(=N)N)s3)s2)cc1 was tested. Which growth did it give?
Answer: -82.8% (active)

Question: Which growth does the source give for C#CCO[C@H]1CC[C@H](OCC#C)[C@@H]2[C@H]1[C@H]1C[C@@H]3[C@@]4(C)CCC[C@@](C)(C(=O)OC)[C@@H]4CC[C@@]23C=C1C(C)C here?
Answer: 59.3% (inactive)

Question: COC(=O)[C@H](Cc1cn(C)cn1)NC(=O)[C@H](CC(C)C)NC(=O)Nc1cc(C(F)(F)F)cc(C(F)(F)F)c1 was tested. Which growth did it give?
Answer: -99.2% [100 µM] (active)

Question: How did the growth turn out when O=C1CCCN1C1CCN2CCCc3cccc1c32 (centres undefined) was run?
Answer: 105% (inactive)

Question: With O=C(CCCN1CCC(O)(c2ccc(Br)cc2)CC1)c1ccc(F)cc1 as the compound, how does the growth read?
Answer: 82.1% (inactive)

Question: For COc1ccc(/C=N/NC(N)=S)c(OC)n1, which growth is on record?
Answer: 113% (inactive)

Question: How did the growth turn out when CCN1C(=O)N(CC)C2C1N=C(SC)N2/N=C/C=C/c1ccccc1OC (centres undefined) was run?
Answer: 25% (inactive)

Question: For C/C(=N\Nc1ccc([N+](=O)[O-])cn1)c1ccc(N)cc1, which growth is on record?
Answer: 101% (inactive)

Question: How did the growth turn out when N/C(=N\O)c1ncc(-c2ccc(C(F)(F)F)cc2)c(NC2CCCCCC2)n1 was run?
Answer: -76.4% [100 µM] (active)

Question: For O=[N+]([O-])c1ccc(Sc2nc(Cl)nc(NC3CCCC3)n2)cc1, which growth is on record?
Answer: -91.4% [100 µM] (active)

Question: With Cc1cc2nc(CN)[nH]c2cc1C as the compound, how does the growth read?
Answer: 108% (inactive)

Question: With ClC1=NC(Cl)C(Cl)=N/C1=N\c1ncn[nH]1 (centres undefined) as the compound, how does the growth read?
Answer: -75.9% (active)

Question: How did the growth turn out when COc1ccc(CNc2c3ccccc3nc3ccccc23)cc1F was run?
Answer: 21.3% (inactive)

Question: How did the growth turn out when CCOC(=O)C1C(=O)C=C(c2ccccc2)CC1c1sc(N(C)Cc2ccccc2)nc1Cl (centres undefined) was run?
Answer: 68.7% (inactive)

Question: With CCOC(=O)c1cc(C(=O)OCC)c(C)nc1C as the compound, how does the growth read?
Answer: 103% (inactive)

Question: Which growth does the source give for O=C1OCC2=C1C(c1ccccc1)c1cc3c(cc1N2CCO)CCC3 (centres undefined) here?
Answer: 26.7% (inactive)

Question: For O=C(CC(=O)c1ccccc1F)Nc1ccc([N+](=O)[O-])cc1, which growth is on record?
Answer: 106% (inactive)

Question: How did the growth turn out when Cc1cc(Nc2c3ccccc3nc3ccccc23)ccc1NS(C)(=O)=O was run?
Answer: 29% (inactive)

Question: How did the growth turn out when COC(=O)CSc1ccc(Cl)cc1 was run?
Answer: 95.1% (inactive)
